In PubChem BioAssay AID2685 (National Center for Advancing Translational Sciences (NCATS), 2010):
“And” between values parts separate entries of the source, which are not always exact repeats. Equal values may be shown once. The campaign covered roughly 320,000 compounds. About 2,100 (0.66%) were called active. Inconclusive results (about 53%) are left out. Calls follow the shape of the dose curve; as a rule, active = well fitted inhibition curve with a large enough effect in the signal ratio, with a control signal flat (not every such curve was filed as active); inconclusive = small, poorly fitted or top-dose-only effect, or effect the other way, or a change in a side signal; inactive = flat fitted curve, though single readings scatter; the % refers to the signal ratio. Many of the other results were omitted from the sample, so actives are more common in it than they were.

assay: qHTS Assay for Lipid Storage Modulators in Drosophila S3 Cells; conditions: BODIPY lipid droplet fluorescence, 18-24 h, cells fed with added oleic acid; cell number change: measured here: cell count max response; series mostly up to 46.1 µM;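 as to cell number change: cells counted by Cell Tracker Red CMTPX staining in the red channel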
Procedure, shortened: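 Laser-scanning cytometry quantifies lipid droplet accumulation (500–530 nm total intensity; droplet/cell object ratio) in oleic acid-fed (400 uM added) Drosophila S3 cells treated with a concentration series. 20 uM Triacsin C defined 100% inhibition.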
Potency is read from the fitted curve at half-maximal effect.

Compound	Potency	cell number change [%]
CCCN1CCN(C(=O)c2noc3c2COc2ccc(C)cc2-3)CC1	inactive	-19.6
COCCCNC(=O)CN(c1cccc(Cl)c1)S(C)(=O)=O	inactive	-7.55
CCOC(=O)c1ccc(-c2ccc(/C=N/NC(=O)CN(c3ccccc3Br)S(C)(=O)=O)o2)cc1	9.2 µM (active)	-15.9
Cc1nc(Cl)sc1C(=O)Nc1cccc(Cl)c1	inactive	2.35
O=S(=O)(NC1CC1)c1ccc(S(=O)(=O)N2CCN3CCCC3C2)cc1 (stereo not drawn)	inactive	-22
O=C(CCOc1ccccc1)N1CCN(S(=O)(=O)c2cccs2)CC1	inactive	5.86
CC(C)Cn1c(CN(C)Cc2ccccc2)nc2c1c(=O)n(C)c(=O)n2C	inactive	–
N#Cc1c(-c2ccco2)cc(-c2ccccc2)[nH]c1=O	inactive	–
CCOC(=O)/C(=N/Nc1ccc(OC)cc1)N1CCCc2ccccc21	inactive	-4.8
CC(=O)Nc1ccc(NC(=O)CSc2ccc([N+](=O)[O-])cn2)cc1	inactive	0.135
Cc1cccc(C)c1NC(=O)CN(C)C(=O)/C=C/c1cccs1	inactive	-17
CC1=NN(C(N)=S)C(=O)C1N=Nc1ccccc1Cl (stereo not drawn)	6.51 µM (active)	-28.8
CN(C)CC(=O)N1c2ccccc2CCc2ccc(NC(=O)c3ccc(N)cc3)cc21	inactive	–
CC(NC(=O)C1CCCN(C(=O)N(C)C)C1)c1ccccc1 (stereo not drawn)	25.9 µM (active)	2.04
COc1ccccc1NC(=O)C(C)NS(=O)(=O)c1ccc(F)cc1 (stereo not drawn)	inactive	6.54
O=C(CS(=O)(=O)c1c[nH]c2ccccc12)Nc1ccc(F)cc1	inactive	1.05
Cc1ccc(NC(=O)N2CCN(C(=O)c3ccco3)CC2)cc1Cl	inactive	-6.19
CC(C)(C)c1ccc(C(=O)Nc2cccc3ncccc23)cc1	14.6 µM (active)	–
C[n+]1ccccc1/C=C1\Sc2ccccc2N1CCO	inactive	-1.06
COc1ccccc1NS(=O)(=O)c1cc(NC(=O)CCNC(C)=O)ccc1C	inactive	9.21
CCCCN(C(=O)C1CC(=O)N(Cc2ccc(C)cc2)C1)c1c(N)n(CCCC)c(=O)[nH]c1=O (stereo not drawn)	inactive	2.26
Cc1ccccc1OCCCCCNCCO	inactive	2.5
CCOC(=O)COc1ccc(Br)cc1/C=C\c1[nH]c(=O)[nH]c(=O)c1[N+](=O)[O-]	20.6 µM (active)	-21.8

Compound	Potency	cell number change [%]
Cc1cc(NC(=O)COC(=O)CCC(=O)c2ccc(F)cc2)no1	inactive	5.31
COc1ccc(CNC(=O)CN2C(=O)NC(C)(c3cccc(Br)c3)C2=O)cc1 (stereo not drawn)	inactive	15.2
COc1cc2c(cc1OC)C(c1ccc(C)cc1)NC(=O)C2 (stereo not drawn)	inactive	–
COc1ccc(N2CCCC2)c(NC(=O)c2ccc(Br)o2)c1	inactive	13.9
COc1ccc2[nH]c(=O)c(CNc3ccc(C)cc3C)cc2c1	inactive	-6.94
CC(C(=O)O)c1cccc(C(=O)c2ccccc2)c1 (stereo not drawn)	23% and -14%	–
CCCOc1ccc(C(=O)O/N=C(\CC)c2ccc(C)cc2)cc1	inactive	8.23
Cn1c(/N=C/c2c[nH]c3ccccc23)nc2ccccc21	inactive	-13.5
COc1ccccc1NC(=O)CCNS(=O)(=O)c1ccc2c(c1)CC(C)N2C(=O)C1CC1 (stereo not drawn)	inactive	3.62
O=C(O)/C=C/C(=O)NCc1ccccn1	inactive	-7.29
CC(=O)N1CCC(N2CCN(c3ccccc3F)CC2)CC1	inactive	-0.227
COc1ccccc1NC(=O)NN1CCCCC1	0.58 µM (active)	17.6
O=C(Cc1ccc(Br)cc1)Nc1cccc(S(=O)(=O)N2CCOCC2)c1	inactive	-12.5
CCCc1cc(=O)c2c(O)cccc2o1	inactive	-3.96
CC(C)C12CN3CC(C(C)C)(CN(C1)C3(C)C)C2=O	inactive	8.23
Cc1cccc(C)c1NC(=S)NN1CCN(C)CC1	23.1 µM (active)	-31.3
CCC(c1nnc(SCC(=O)Nc2ccc(N3CCOCC3)cc2)n1Cc1ccccc1)N(C)C (stereo not drawn)	inactive	–
CCOc1c2c(nc3ccc(Cl)cc13)CCC2	inactive	8.32
COc1ccc(C2=NC(c3ccccc3)CO2)cc1 (stereo not drawn)	inactive	-8.42
CC(C)(CNC(=O)c1cc([N+](=O)[O-])ccc1N1CCC(Cc2ccccc2)CC1)N1CCOCC1	20.6 µM (active)	7.52
CCOc1ccccc1CNCc1ccc(C(=O)O)cc1	inactive	10.5
CC(C)CNC(=O)NC(=O)CSc1nc2ccccc2n1CC(C)C	inactive	–
CCOC(=O)N1CCN(CC(O)COc2ccc3c(c2)CCC3)CC1 (stereo not drawn)	inactive	-3.83

Compound	Potency	cell number change [%]
COc1ccc(NC(=O)CC2C(=O)NCCN2C(=O)Nc2ccc(C(F)(F)F)cc2)cc1 (stereo not drawn)	inactive	12.2
COC(=O)c1ccccc1NC(=O)c1cccnc1	inactive	10.2
CCOC(=O)c1ccccc1OC(=O)CS(=O)c1ccccc1[N+](=O)[O-] (stereo not drawn)	inactive	-21.3
CCOc1ccc(CN2CCC(Cc3ccccc3)CC2)cc1	inactive	27.4
COc1ccc(N2CCN(C(=O)C3CCN(S(=O)(=O)c4ccc5c(c4)oc(=O)n5C)CC3)CC2)cc1	inactive	–
CCOC(=O)N1CCN(C2=C(NS(=O)(=O)c3ccc(C)cc3)C(=O)c3ccccc3C2=O)CC1	inactive	-13.9
CN1CCN(NC(=O)Nc2ccc(Br)cc2)CC1	inactive	–
Cc1c(OCC(=O)NCC(O)c2ccccc2)ccc2c3c(c(=O)oc12)CCCC3 (stereo not drawn)	inactive	-19.4
CC1(C)Cc2c(sc(NC(=O)C(=O)NCC3CCCO3)c2C(N)=O)CO1 (stereo not drawn)	inactive	-4.25
COc1ccccc1NS(=O)(=O)c1cccc(C(=O)NNC(=O)C(NC(N)=O)C(C)C)c1 (stereo not drawn)	inactive	-2.91
C/C=C/C(=O)N1CC2(CC(c3cccc(NC(=O)CCCCC)c3)=NO2)C[C@H]1C(N)=O (stereo partly drawn)	inactive	7.84
CCSc1nnc(NC(=O)CSc2nnc(-c3c[nH]c4ccccc34)n2CC)s1	inactive	11.1
COc1ccc(CNc2nc3ccccc3n2Cc2ccc(Cl)cc2)cc1OC	inactive	-0.354
Cc1ccc(CN2CCN(CC(C)C)C(CCO)C2)s1 (stereo not drawn)	inactive	20.3
Cc1ccccc1OCC(=O)Nc1c2c(nn1C(C)(C)C)CS(=O)(=O)C2	inactive	-4.53
O=C1CC2(CCN(C(=O)c3ccc(Br)cc3)CC2)Oc2ccccc21	inactive	-15.2
CC(=O)c1c(C(C)=O)c(C)n(-c2ccc(C)c(NC(=O)c3ccccc3Cl)c2)c1C	inactive	-18.6
COc1ccc(C(=O)O)cc1S(=O)(=O)Nc1cccc(C(F)(F)F)c1	29.1 µM (active)	-15.9
Cc1ccc(-c2nnc(SCC(=O)NC3CC3)o2)cc1	29.1 µM (active)	10.3
CCc1nnc(NC(=O)CSc2nnc(-c3c[nH]c4ccccc34)n2C)s1	inactive	4.19
COc1ccc(-n2nc(C(=O)NCC(=O)N3CCN(Cc4ccccc4)CC3)c3ccccc3c2=O)cc1	0.651 µM (active)	5.41
O=c1[nH]c(C2CCN(S(=O)(=O)c3ccccc3)CC2)nc2c1nnn2Cc1cccc(Cl)c1	inactive	26.3
c1ccc(Cc2nnc3sc(-c4ccccn4)nn23)cc1	inactive	–

Compound	Potency	cell number change [%]
O=C(O)CC(Cc1ccc(Br)cc1)C(=O)O (stereo not drawn)	inactive	-24.7
Cc1ccc(C(=O)NC2CCCCC2)cc1	inactive	-6.85
Cc1ccc(C)c(SCC(=O)NCc2ccco2)c1	inactive	-4.84
CN(CC(=O)Nc1c(Cl)cccc1Cl)C(=O)c1ccncc1	inactive	22.3
Cc1ccc(S(=O)(=O)N(C)c2ccc(C(=O)NCC(c3ccco3)N(C)C)cc2)cc1 (stereo not drawn)	1.64 µM (active)	-16.7
Cc1nn(-c2ccc(F)cc2)c(C)c1CN1CCN(CCC(C)C)C(CCO)C1 (stereo not drawn)	inactive	12.5
Cc1cccc(NC(=S)N(CCc2ccncc2)C(C)C)c1C	inactive	-1.71
Cc1cc(Nc2ccc(F)c(F)c2)nc(-c2ccccc2O)n1	inactive	-20.3
O=C1C(=O)N(CCCN2CCOCC2)C(c2ccc(F)cc2)/C1=C(\O)c1ccc2c(c1)OCCO2 (stereo not drawn)	inactive	-2.36
COCc1c(C(=O)N/N=C/c2cccc3ccccc23)nnn1-c1nonc1N	inactive	13.5
COc1ccc(C(=O)CSc2nnc(C3CC3)n2N)cc1	inactive	-1.83
Cc1cc(=O)oc2c3c(cc(OCC(=O)NCC(=O)O)c12)OC(C)(C)CC3	inactive	13.8
CC(=O)Nc1ccc(S(=O)(=O)NC2CC2)cc1	inactive	-7.3
COc1ccc(CN2CCCC(C(=O)N3CCCCC3)C2)c(OC)c1 (stereo not drawn)	18.4 µM (active)	-9.62
COc1cc(C)c(Cl)cc1S(=O)(=O)NCc1ccncc1	inactive	-7.29
O=C1CC(N2CCN(C/C=C/c3ccccc3)CC2)C(=O)N1CCc1ccccc1 (stereo not drawn)	3.26 µM (active)	-18.6
N/C(Cc1ccc([N+](=O)[O-])cc1)=N\OC(=O)c1ccc(Br)cc1	8.2 µM (active)	0.393
Cc1ncoc1C(=O)N1CCCC(C(=O)c2cccc3ccccc23)C1 (stereo not drawn)	inactive	6.72
Cc1cc(=O)[nH]c(SCC(N)=O)c1C#N	23.1 µM (active)	-10.4
O=C(Cc1ccccc1[N+](=O)[O-])NCCc1ccc(F)cc1	inactive	16.5
O=C(NCCOc1ccccc1)c1cc([N+](=O)[O-])ccc1N1CCOCC1	inactive	-1.71
CC1Sc2ccc(S(=O)(=O)NCCc3ccccc3)cc2NC1=O (stereo not drawn)	inactive	-2.36
CC1CN(C(=O)c2ccc(COc3ccccc3Br)o2)CC(C)O1 (stereo not drawn)	inactive	21.6
